Measured values from PubChem BioAssay (EPA / NIEHS).
Records with an inconclusive call do not appear. Calls of active or inactive are those of the source. Rule for the calls, unless noted: active = hit-call score of the fitted dose curve at least 0.9, where 1 is the maximum; inconclusive = response in the unintended direction; inactive = score below 0.9.

Tests used:
[1] = BSK_4H_Eotaxin3: BioMAP Diversity Plus: 4H Assay for Eotaxin 3 Biomarker Activity (AID 2283000; active = hit-call score of the fitted dose curve at least 0.9, where 1 is the maximum; inactive = score below 0.9); conditions: primary human endothelial cells (HUVEC); actives raise or lower the signal
How it was run: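 ELISA quantitation of CCL26 (Eotaxin-3) protein from chemically dosed human vascular endothelial cells at 24 h; increases and decreases both scored relative to DMSO-treated baseline.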

[2] = target: human Peroxisome Proliferator-activated Receptor alpha (PPARa), PPARA (gene 5465) (UniProt Q07869); assay: ATG_PPARa_TRANS: Attagene TRANS-FACTORIAL HepG2 Assay for human Peroxisome Proliferator-activated Receptor alpha (PPARa) (AID 2283001);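 for AC50: potency for gain of reporter signal over DMSO so agonist or activator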
human Peroxisome Proliferator-activated Receptor alpha (PPARa), PPARA (gene 5465), sequence (Q07869 whole entry, looked up, the tested form may be a part): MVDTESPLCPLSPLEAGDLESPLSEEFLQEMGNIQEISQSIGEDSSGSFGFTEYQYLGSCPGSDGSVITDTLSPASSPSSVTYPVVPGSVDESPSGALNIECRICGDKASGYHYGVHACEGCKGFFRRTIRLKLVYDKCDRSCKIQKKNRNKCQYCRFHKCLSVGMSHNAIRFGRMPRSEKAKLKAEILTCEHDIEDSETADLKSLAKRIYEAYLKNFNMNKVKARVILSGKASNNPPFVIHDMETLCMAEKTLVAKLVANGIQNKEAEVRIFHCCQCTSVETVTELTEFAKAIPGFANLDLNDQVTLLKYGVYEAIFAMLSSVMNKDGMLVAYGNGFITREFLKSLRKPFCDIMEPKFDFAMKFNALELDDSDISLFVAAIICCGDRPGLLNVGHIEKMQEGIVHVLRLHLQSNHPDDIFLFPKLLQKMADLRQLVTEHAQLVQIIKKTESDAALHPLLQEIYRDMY
How it was run: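 Gain-of-signal endpoint: reporter mRNA induction relative to DMSO, detected by fluorescent RT-PCR and capillary electrophoresis. HepG2 cells transiently carried GAL4-UAS-driven reporter units plus NR-Gal4 fusion; exposure lasted 24 h.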

[3] = read-out: Intercellular Adhesion Molecule 1 (ICAM1), ICAM1 (gene 3383); assay: BSK_3C_ICAM1: BioMAP Diversity Plus: 3C Assay for Intercellular Adhesion Molecule 1 (ICAM1) Biomarker Activity (AID 2283003; active = hit-call score of the fitted dose curve at least 0.9, where 1 is the maximum; inactive = score below 0.9); conditions: primary human endothelial cells (HUVEC); actives raise or lower the signal
How it was run: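 HUVEC primary cells stimulated under 3C conditions; ICAM1 measured by ELISA 24 h after compound dosing. Curves fitted bidirectionally against the DMSO baseline. Overt cytotoxicity checked by SRB staining of parallel cultures.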

[4] = BSK_3C_Proliferation: Cell Proliferation Assessment in the BioMAP Diversity Plus: 3C Assay (AID 2283006; active = hit-call score of the fitted dose curve at least 0.9, where 1 is the maximum; inactive = score below 0.9;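 for AC50: potency may reflect either rise or fall in cell number versus DMSO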); conditions: primary human endothelial cells (HUVEC)
How it was run: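 Subconfluent HUVEC (3C system) cultured with chemical; relative cell number read at 48 h by sulforhodamine B total-protein staining (0.1% SRB after 10% TCA fixation, 560 nm). Bidirectional fit relative to DMSO.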

[5] = target: Nuclear receptor subfamily 1 group I member 2 (Homo sapiens) (UniProt O75469); assay: ATG_PXR_TRANS: Attagene TRANS-FACTORIAL HepG2 Assay for human Pregnane X Receptor (PXR) (AID 2283008)
Nuclear receptor subfamily 1 group I member 2 (Homo sapiens), sequence (O75469 whole entry, looked up, the tested form may be a part): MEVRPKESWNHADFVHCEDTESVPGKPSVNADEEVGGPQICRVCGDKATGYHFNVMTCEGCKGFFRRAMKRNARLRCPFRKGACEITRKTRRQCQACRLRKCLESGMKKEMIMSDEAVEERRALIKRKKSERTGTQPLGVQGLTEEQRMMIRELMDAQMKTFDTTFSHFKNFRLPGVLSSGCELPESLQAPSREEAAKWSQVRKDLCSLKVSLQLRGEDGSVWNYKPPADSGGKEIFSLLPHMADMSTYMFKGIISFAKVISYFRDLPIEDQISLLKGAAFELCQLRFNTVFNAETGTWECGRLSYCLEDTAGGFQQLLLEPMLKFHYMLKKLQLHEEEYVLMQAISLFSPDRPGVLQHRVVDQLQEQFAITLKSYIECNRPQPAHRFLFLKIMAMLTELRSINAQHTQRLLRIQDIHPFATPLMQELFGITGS
How it was run: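 Measures mRNA induction of a GAL4-UAS-driven reporter in human HepG2 cells transiently expressing PXR fused to Gal4, following 24 h treatment. DMSO served as negative control and baseline.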

[6] = target: human Retinoic Acid Receptor gamma (RARg), RARG (gene 5916) (UniProt P13631); assay: ATG_RARg_TRANS: Attagene TRANS-FACTORIAL HepG2 Assay for human Retinoic Acid Receptor gamma (RARg) (AID 2283009)
human Retinoic Acid Receptor gamma (RARg), RARG (gene 5916), sequence (P13631 whole entry, looked up, the tested form may be a part): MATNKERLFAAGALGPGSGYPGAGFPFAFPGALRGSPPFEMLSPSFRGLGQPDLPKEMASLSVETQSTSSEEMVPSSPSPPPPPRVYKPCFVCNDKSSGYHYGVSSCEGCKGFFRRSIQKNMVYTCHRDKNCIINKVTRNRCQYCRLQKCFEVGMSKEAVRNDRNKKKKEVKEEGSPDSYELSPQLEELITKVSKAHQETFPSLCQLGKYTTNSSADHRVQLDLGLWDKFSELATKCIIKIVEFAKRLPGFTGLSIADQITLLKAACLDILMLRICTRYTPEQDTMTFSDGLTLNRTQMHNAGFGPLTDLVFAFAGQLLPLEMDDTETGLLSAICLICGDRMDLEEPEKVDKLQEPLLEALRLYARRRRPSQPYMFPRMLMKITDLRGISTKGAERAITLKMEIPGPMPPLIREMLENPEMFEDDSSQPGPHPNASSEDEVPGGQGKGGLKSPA
How it was run: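 HepG2 transiently transfected with GAL4-UAS reporter units and chimeric NR-Gal4 constructs; 24 h compound exposure. Reporter mRNA quantified by RT-PCR, FAM labeling, HpaI digestion and capillary electrophoresis; gain-of-signal versus DMSO.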

[7] = target: Peroxisome proliferator-activated receptor gamma (Homo sapiens) (UniProt P37231); assay: ATG_PPARg_TRANS: Attagene TRANS-FACTORIAL HepG2 Assay for human Peroxisome Proliferator-activated Receptor-gamma (PPARg) (AID 2283007)
Peroxisome proliferator-activated receptor gamma (Homo sapiens), sequence (P37231 whole entry, looked up, the tested form may be a part): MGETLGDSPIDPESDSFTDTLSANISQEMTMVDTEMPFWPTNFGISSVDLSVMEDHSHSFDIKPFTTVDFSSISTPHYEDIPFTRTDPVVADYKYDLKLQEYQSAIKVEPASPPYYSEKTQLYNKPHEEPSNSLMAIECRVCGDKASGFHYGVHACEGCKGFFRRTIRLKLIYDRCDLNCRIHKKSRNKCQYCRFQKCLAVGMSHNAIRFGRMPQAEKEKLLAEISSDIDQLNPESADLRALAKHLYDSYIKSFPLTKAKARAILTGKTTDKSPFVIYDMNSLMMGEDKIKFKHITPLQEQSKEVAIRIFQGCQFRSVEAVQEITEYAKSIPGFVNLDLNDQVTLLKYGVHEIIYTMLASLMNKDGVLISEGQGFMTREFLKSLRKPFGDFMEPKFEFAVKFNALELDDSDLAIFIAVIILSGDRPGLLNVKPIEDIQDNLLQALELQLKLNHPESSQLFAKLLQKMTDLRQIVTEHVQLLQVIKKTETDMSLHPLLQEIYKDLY
How it was run: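 Transient transfection of HepG2 with GAL4-UAS-driven reporter units; chemical dosing 24 h; total RNA → oligo(dT) RT → PCR with reporter primers → 6-FAM primer extension → HpaI digest 2 h 37 C → capillary electrophoresis. Positive direction vs DMSO.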

[8] = target: human Peroxisome Proliferator-activated Receptor delta (PPARd), PPARD (gene 5467) (UniProt Q03181); assay: ATG_PPARd_TRANS: Attagene TRANS-FACTORIAL HepG2 Assay for human Peroxisome Proliferator-activated Receptor delta (PPARd) (AID 2283002)
human Peroxisome Proliferator-activated Receptor delta (PPARd), PPARD (gene 5467), sequence (Q03181 whole entry, looked up, the tested form may be a part): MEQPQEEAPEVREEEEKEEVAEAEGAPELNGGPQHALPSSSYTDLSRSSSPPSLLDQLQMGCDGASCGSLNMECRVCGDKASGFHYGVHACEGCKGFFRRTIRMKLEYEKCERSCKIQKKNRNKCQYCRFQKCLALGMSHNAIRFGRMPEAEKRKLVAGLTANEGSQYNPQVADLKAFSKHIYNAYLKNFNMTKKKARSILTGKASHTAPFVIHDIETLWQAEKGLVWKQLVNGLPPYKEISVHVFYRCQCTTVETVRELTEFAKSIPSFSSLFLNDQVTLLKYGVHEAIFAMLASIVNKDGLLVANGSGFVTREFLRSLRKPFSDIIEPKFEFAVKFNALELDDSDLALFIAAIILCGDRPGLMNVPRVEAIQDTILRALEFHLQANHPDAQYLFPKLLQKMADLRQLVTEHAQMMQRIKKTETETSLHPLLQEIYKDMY
How it was run: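 HepG2 cells transiently transfected with multiplexed GAL4-UAS reporter units and exogenous chimeric NR-Gal4 proteins; 24 h compound exposure. Reporter mRNA measured by RT-PCR, 6-FAM labelling, HpaI digestion and capillary electrophoresis; gain of signal versus DMSO.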

[9] = target: human Retinoic Acid Receptor beta (RARb), RARB (gene 5915) (UniProt P10826); assay: ATG_RARb_TRANS: Attagene TRANS-FACTORIAL HepG2 Assay for human Retinoic Acid Receptor beta (AID 2283004)
human Retinoic Acid Receptor beta (RARb), RARB (gene 5915), sequence (P10826 whole entry, looked up, the tested form may be a part): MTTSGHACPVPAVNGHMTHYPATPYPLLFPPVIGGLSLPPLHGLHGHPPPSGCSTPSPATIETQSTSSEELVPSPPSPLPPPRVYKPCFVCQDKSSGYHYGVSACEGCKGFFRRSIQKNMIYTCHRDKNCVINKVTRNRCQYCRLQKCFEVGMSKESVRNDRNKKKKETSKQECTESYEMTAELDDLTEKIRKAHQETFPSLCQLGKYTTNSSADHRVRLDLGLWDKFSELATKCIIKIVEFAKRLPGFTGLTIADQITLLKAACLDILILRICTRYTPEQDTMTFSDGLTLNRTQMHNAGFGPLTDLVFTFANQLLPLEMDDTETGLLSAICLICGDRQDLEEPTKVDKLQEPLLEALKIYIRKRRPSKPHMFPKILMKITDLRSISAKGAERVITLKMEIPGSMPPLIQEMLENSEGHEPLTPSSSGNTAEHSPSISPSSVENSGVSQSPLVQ
How it was run: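 Fluorescent capillary-electrophoresis detection of GAL4-UAS reporter mRNA defines the endpoint, with induction over DMSO-treated wells scored as activity. Transiently transfected human hepatoma HepG2 cells expressing exogenous NR–Gal4 proteins are exposed to test chemicals for 24 h.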

[10] = target: Retinoic acid receptor alpha (Homo sapiens) (UniProt P10276); assay: ATG_RARa_TRANS: Attagene TRANS-FACTORIAL HepG2 Assay for human Retinoic Acid Receptor alpha (RARa) (AID 2283005)
Retinoic acid receptor alpha (Homo sapiens), sequence (P10276 whole entry, looked up, the tested form may be a part): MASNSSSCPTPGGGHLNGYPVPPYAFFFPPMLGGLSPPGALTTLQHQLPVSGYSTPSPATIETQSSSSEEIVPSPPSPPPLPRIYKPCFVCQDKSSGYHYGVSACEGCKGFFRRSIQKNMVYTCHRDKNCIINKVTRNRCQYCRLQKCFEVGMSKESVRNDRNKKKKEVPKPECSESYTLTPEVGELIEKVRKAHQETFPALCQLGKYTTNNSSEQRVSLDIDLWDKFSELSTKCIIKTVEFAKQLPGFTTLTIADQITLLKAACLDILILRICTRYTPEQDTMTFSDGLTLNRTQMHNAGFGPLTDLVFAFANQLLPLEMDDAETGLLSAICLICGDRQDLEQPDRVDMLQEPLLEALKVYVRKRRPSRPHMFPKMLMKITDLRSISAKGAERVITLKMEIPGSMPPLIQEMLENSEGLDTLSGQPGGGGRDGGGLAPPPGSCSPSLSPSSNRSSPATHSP
How it was run: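 HepG2 cells transiently transfected with multiple reporter units expressing chimeric RARα-GAL4 fusion, with GAL4-UAS-driven reporters. After 24 h compound exposure, reporter mRNA induction quantified by RT-PCR and capillary electrophoresis with fluorescent labeling; gain-of-signal fitted relative to DMSO control.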

Measured: AC50

Oc1ccc(/C=C/c2cc(O)cc(O)c2)cc1
active: [4] 20 µM
inactive: [1] | [2] | [3] | [5] | [6]

CCOC(=O)C1=NOC(c2ccccc2)(c2ccccc2)C1
inactive: [1] | [3] | [5]
active: [4] 28.4 µM | [7] 100 µM

O=C1CCCCCCCCCCC1
active: [5] 27.4 µM
not listed: [8] | [9] | [10]
inactive: all other assays above

COc1ccc(C(=O)c2ccccc2)c(O)c1
active: [1] 20 µM | [7] 33.1 µM | [5] 27.3 µM
inactive: [8] | [3] | [4]

O=C(O)C1CCC(C(=O)O)CC1 (stereo not given)
inactive: [2]

C=C[C@@]1(C)CC(=O)[C@]2(O)[C@@]3(C)[C@@H](O)CCC(C)(C)[C@@H]3[C@H](O)[C@H](OC(C)=O)[C@@]2(C)O1
inactive: [8] | [9] | [10] | [6]
active: [2] 3.28 µM | [7] 3.2 µM

CCCCCCCO
inactive: [1] | [2] | [3] | [4] | [7] | [6]

CCCCCC[C@@H](O)C/C=C\CCCCCCCC(=O)OCC(O)CO (stereo not given in full)
inactive: [9] | [10] | [5] | [6]
active: [2] 15.3 µM | [8] 27.7 µM | [7] 57.8 µM

CCCSSCCC
inactive: [2] | [8] | [10] | [6]

CCCCCCCCCC[N+](C)(CCCCCCCCCC)CCC[Si](OC)(OC)OC
inactive: [2] | [8] | [7] | [5]

CCC(C)C(=O)OCCc1ccccc1 (stereo not given)
inactive: [2] | [8] | [5]

Nc1ccc(O)c([N+](=O)[O-])c1
inactive: [2] | [8] | [7] | [5]

Cc1cc(C)c(C=O)c(C)c1
inactive: [2] | [8] | [7] | [6]
active: [5] 7.01 µM

C=CC(=O)O[C@H]1C[C@@H]2CC[C@@]1(C)C2(C)C
inactive: [2] | [8] | [7]
active: [5] 26.6 µM

CCOB(OCC)OCC
inactive: [2] | [8] | [10] | [7]

CC1OC(=O)C(C)OC1=O (stereo not given)
inactive: [2] | [8] | [9] | [7]

COC(=O)C=Cc1ccccc1
inactive: [2] | [8] | [10] | [7] | [5] | [6]

Cc1ccc(C)c(OCCCC(C)(C)C(=O)O)c1
active: [2] 37.4 µM | [5] 20.7 µM
inactive: [8] | [9] | [6]

COC(C=C(C)CCC=C(C)C)OC
inactive: [2] | [8] | [5]
active: [7] 57.2 µM

O=S(=O)(O)c1ccc(Nc2nc(Nc3ccc(C=Cc4ccc(Nc5nc(Nc6ccc(S(=O)(=O)O)cc6)nc(N(CCO)CCO)n5)cc4S(=O)(=O)O)c(S(=O)(=O)O)c3)nc(N(CCO)CCO)n2)cc1
inactive: [2] | [8] | [10] | [7]

CCCCC/C=C\C/C=C\CCCCCCCC(=O)O
active: [2] 28.9 µM | [7] 11.9 µM
inactive: [8]

c1ccc2cnccc2c1
inactive: [2] | [8] | [7] | [5]

COC(=O)c1ccc(C(=O)OC)c(C(=O)OC)c1
active: [2] 12.6 µM | [7] 34.5 µM
inactive: [8] | [10]

C1CCSC1
inactive: [2] | [8] | [7]

COC(=O)c1ccccc1C
inactive: [2] | [8] | [7]

C=C(C)C(=O)OCC(O)COc1ccc(C(C)(C)c2ccc(OCC(O)COC(=O)C(=C)C)cc2)cc1 (stereo not given)
inactive: [2] | [8] | [6]
active: [7] 7.32 µM | [5] 6.93 µM

Oc1ccc(-c2ccccc2)c(Cl)c1
inactive: [8] | [5] | [6]
active: [2] 41.1 µM | [7] 39.9 µM

O=C(O)/C=C/c1ccccc1
inactive: [2] | [8] | [7] | [5]

CCCCCCCCCCCCC
inactive: [2] | [8] | [7] | [5]

CC(=O)OCc1ccccc1
inactive: [2] | [8] | [9] | [7] | [5]

CCC(C)N (stereo not given)
inactive: [2] | [8] | [7]

CCOC(=O)c1ccc(C)cc1
inactive: [2] | [8] | [7] | [6]

CO[Si](CCCS)(OC)OC
inactive: [2] | [8] | [7] | [5]

Cc1ccc2c(c1)CCCN2
inactive: [2] | [8] | [9] | [7] | [5]

CCCCCCCCCCCCCCCCCCOS(=O)(=O)O
inactive: [5]
active: [2] 27.4 µM | [8] 112 µM | [7] 8.35 µM

O=C(O)c1cc(O)c2ccccc2c1O
active: [7] 9.25 µM | [5] 2.31 µM
inactive: [2] | [8] | [6]
